Data on 8 compounds can be found in PubChem BioAssay.

Experiment [1] can be described thus: yeast 75Q aggregation reduction – 75Q-TubU reporter (AID 1593). The note with it: Yeast 75Q polyglutamine aggregation reporter.
Experiment [2] is described as follows: restoration of touch response, mutant HTT neurons – whole organism, C. elegans mechanosensory neurons, N-terminal huntingtin (AID 1599). The note with it: C. elegans polyQ-huntingtin mechanosensory neurons, stronger effect = higher value.
Experiment [3] can be described thus: blockers of cytochrome c efflux from mitochondria – biochemical, purified mitochondria (AID 1603).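 Also: mouse liver mitochondria challenged with calcium chloride; signal normalized to the plate average as 100%.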 As to conditions: stronger effect = lower value.
Experiment [4] can be described thus: polyglutamine aggregate formation blockers (AID 1604). As to conditions: polyglutamine-induced protein aggregation inhibition assay; stronger effect = higher value; tested at 2.5 µM.
Experiment [5] can be described thus: glutamate transport activators, MN-1 cells, MN-1 cell line (AID 1612).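 Also: tested at 1 µM final; 0% = mean of DMSO vehicle wells on each plate; positive means more glutamate uptake than control and negative means less.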 The note with it: MN-1 motor neuron cells, stronger effect = higher value.
Experiment [6] can be described thus: 75Q-TubH aggregate inhibition, S. cerevisiae, yeast (AID 1616). The note with it: S. cerevisiae 75Q-TubH polyglutamine aggregation suppression; stronger effect = higher value.
A short description of experiment [7]: P. berghei load reduction in hepatocytes – cell-based, HepG2, luciferase luminescence, HepG2 viability, primary screen (AID 624349; in the data active = parasite load remaining mostly below about 12%, no sharp cut-off; inactive = mostly above about 10%;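 also: 100% = mean of DMSO negative control wells on the same plate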). The note with it: P. berghei liver stage in HepG2, luciferase luminescence, concentration not given here; parasite load remaining: stronger effect = lower value; viability: measured here: HepG2 viability without parasites.
Experiment [8] can be described thus: EMT-state selective cytotoxicity in co-culture – imaging, PC-3E GFP, TEM4-18 mCherry, primary screen (AID 1345086).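 As to all read-outs here: cells exposed to compound for 72 h before imaging.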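 As to red/green cell ratio (normalised): normalised mesenchymal count divided by normalised epithelial count so high means epithelial killing.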 The note with it: PC-3E GFP / TEM4-18 mCherry co-culture, imaging cell counts, at 1 µM; for red/green cell ratio (normalised): actives lie on both sides.
The subject of experiment [9] is Aerobactin synthetase IucA (Klebsiella pneumoniae hvKP1). Kind of experiment: IucA enzyme inhibition, primary screen, biochemical, Spectrum library (AID 1346200; call rule not given here;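 also: 100% = wells without compound and 0% = wells lacking enzyme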). As to conditions: malachite green pyrophosphate, A620, at 8 µM, stronger effect = lower value.
Experiment [10] can be described thus: viability loss with induced miR-34 in A549 – imaging, A549 dox-inducible miR-34, nuclei and caspase counts, primary screen (AID 1347080;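 active = compounds whose cell count with miR-34 switched on is under 0.7 times the count with it off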). As to conditions: A549 miR-34 inducible, Hoechst nuclei count, 48 h.
In experiment [11] the target is Mitogen-activated protein kinase 7 (Homo sapiens) (UniProt Q13164). Kind of experiment: Gal4-ERK5 driven luciferase induction – cell-based, HTS, primary screen (AID 1508626;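 active = luciferase signal above three times the same-plate solvent-only control wells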;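 also: luciferase driven by Gal4-ERK5 fusion binding five Gal4 sites before minimal TATA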). As to conditions: HeLa Gal4-ERK5 transactivation, 18 h, at 5 µM, stronger effect = higher value.
Experiment [12] is described as follows: MELAS cybrid and Rieske KO viability enhancers – cell-based, MELAS cybrids, Rieske KO mouse fibroblasts, CellTiter-Glo, primary screen (AID 1508586;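 active = mean z-score across replicates of 1.96 or higher in either the MELAS or the Rieske mutant cell line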;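 also: z relative to plate mean and SD of compound and empty wells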). As to conditions: low glucose.
Experiment [13] is described as follows: galactose survival enhancers in mitochondrial complex I cybrids – cell-based, galactose medium, ATP luminescence, primary screen (AID 1645843;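 active = z-score of at least 1.8 in each of two replicates, scored against plate mean and spread of sample wells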;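 also: positive z means more ATP and so rescue of galactose-driven cybrid death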). The note with it: complex I mutant cybrid cells, 72 h, stronger effect = higher value.
[14] abbreviates: measured here: epithelial PC-3E GFP cell survival.
[15] abbreviates: measured here: mesenchymal TEM4-18 mCherry cell survival.
The mark [16] stands for this setting: measured here: relative caspase fold change +Dox/-Dox.
The mark [17] stands for this setting: measured here: total cells with miR-34 induction, stronger effect = lower value.
The mark [18] stands for this setting: measured here: total cells without miR-34 induction.

SMILES strings stand for the structures. Where “and” joins values, the source holds several entries; their conditions need not be identical. Equal values may be shown once. For part of these data: Measured potencies and affinities stand elsewhere. Calls of active or inactive are those of the source.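 The calls were made as follows, unless noted: active = compounds killing one labelled cell type while sparing the other, by normalised counts and ratio limits, not self-fluorescent; inactive = the rest.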

Mitogen-activated protein kinase 7 (Homo sapiens), sequence (Q13164 whole entry, looked up, the tested form may be a part): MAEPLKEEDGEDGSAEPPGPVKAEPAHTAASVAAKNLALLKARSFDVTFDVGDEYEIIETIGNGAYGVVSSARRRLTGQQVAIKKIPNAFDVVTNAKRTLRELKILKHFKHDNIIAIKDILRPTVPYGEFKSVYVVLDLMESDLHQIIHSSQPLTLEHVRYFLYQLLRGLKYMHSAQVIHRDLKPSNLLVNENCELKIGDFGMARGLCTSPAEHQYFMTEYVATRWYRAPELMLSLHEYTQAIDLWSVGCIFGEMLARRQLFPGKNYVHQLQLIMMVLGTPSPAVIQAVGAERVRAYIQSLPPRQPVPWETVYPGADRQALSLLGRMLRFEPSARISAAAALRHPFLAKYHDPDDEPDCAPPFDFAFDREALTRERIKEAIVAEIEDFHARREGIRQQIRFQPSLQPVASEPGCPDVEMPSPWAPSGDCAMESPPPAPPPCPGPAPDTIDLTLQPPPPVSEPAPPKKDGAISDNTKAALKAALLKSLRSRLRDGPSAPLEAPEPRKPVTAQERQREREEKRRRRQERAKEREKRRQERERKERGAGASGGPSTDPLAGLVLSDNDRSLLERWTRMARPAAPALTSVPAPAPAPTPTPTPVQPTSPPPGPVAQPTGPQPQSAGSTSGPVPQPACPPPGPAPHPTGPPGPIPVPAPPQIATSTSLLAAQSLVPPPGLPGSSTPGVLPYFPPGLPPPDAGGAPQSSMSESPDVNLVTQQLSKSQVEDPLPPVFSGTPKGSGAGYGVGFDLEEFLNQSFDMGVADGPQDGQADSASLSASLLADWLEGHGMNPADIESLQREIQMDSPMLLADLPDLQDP

`Oc1ccc2c3c1OC1[C@@H](O)CC[C@@]4(O)[C@@H](C2)N(CC2CCC2)CC[C@]314` (stereo not given in full): the score in experiment [1] was found to be 1.45. The same compound registered a rescue above control in [2] of -8.65. For the same compound, in experiment [3], the cytochrome c release ratio is 0.87. Besides, the inhibition of aggregation in [4] amounted to 52.2%. For the same compound, the glutamate uptake change in experiment [5] is -2.6%. The same compound showed an aggregation suppression score in experiment [6] of 1.67. For the same compound, in experiment [7], the parasite load remaining was 136% (inactive) and 45% (inactive). Moreover, the viability in experiment [7] is 75.1% and 93.8%. Moreover, the red/green cell ratio (normalised) in experiment [8] was 0.87 (inactive). Also, the normalised cell number in experiment [8] (setting [14]) is 1.11; in [8] (setting [15]), 0.97. In addition, the activity remaining in experiment [9] is 103% (inactive). In addition, the fold change in [10] (stronger effect = lower value) was 0.892 (inactive); in [10] (setting [16]) it was 2.83. Also, the values for the cell count in experiment [10] (setting [17]) and in [10] (setting [18]) were 12000 and 13500, respectively.

For the compound `CCCCC[C@H]1C(=O)O[C@H](C)[C@H](NC(=O)c2cccc(NC=O)c2O)C(=O)O[C@@H](C)[C@@H]1OC(=O)CC(C)C`, in experiment [1], the score was found to be 0.73. The compound further gave a rescue above control in experiment [2] of -18. Moreover, the cytochrome c release ratio in [3] was 0.26. Further, the inhibition of aggregation in experiment [4] came out at 7.32%. The glutamate uptake change in [5] is 3.11%. In addition, the aggregation suppression score in experiment [6] was 0.0257. In addition, the red/green cell ratio (normalised) in experiment [8] is 0.71 (inactive). For the same compound, the normalised cell number in experiment [8] (setting [14]) came to 0.78; in experiment [8] (setting [15]) it was 0.55. Also, the activity remaining in [9] was 111% (inactive). Also, the luciferase signal in experiment [11] is 60 AU (inactive).

With `O=C(NC(=O)c1c(F)cccc1F)Nc1ccc(Cl)cc1`, the red/green cell ratio (normalised) in experiment [8] is 1 (inactive). The normalised cell number in experiment [8] (setting [14]) and in experiment [8] (setting [15]) was 0.99 throughout. Also, the activity remaining in experiment [9] was 122% (inactive). The luciferase signal in experiment [11] is 32 AU (inactive).

As for `C[C@H](N)[C@H](O)c1ccccc1`, the parasite load remaining in [7] was 65.1% (inactive) and 27.2% (inactive). Further, the viability in experiment [7] is 97.7% and 73%. Moreover, in experiment [8], the red/green cell ratio (normalised) was 1.19 (inactive). Moreover, the values for the normalised cell number in [8] (setting [14]) and in [8] (setting [15]) were 0.91 and 1.08, respectively. Further, the fold change is 0.856 (inactive) and 0.884 (inactive) in experiment [10] (stronger effect = lower value); 0.745 and 1.02 in experiment [10] (setting [16]). The cell count in experiment [10] (setting [17]) was 11600 and 9670; in experiment [10] (setting [18]) it was 13500 and 10900. Further, the z-score in experiment [12] (MELAS cybrid survival, CellTiter-Glo 48 h, stronger effect = higher value) was -0.606 (inactive); in experiment [12] (Rieske KO mouse fibroblast survival, CellTiter-Glo 72 h), -1.57; in experiment [13], -0.235 (inactive).

On to `CC(=O)O[C@@H]1CC[C@]2(C)C3CC[C@]4(C)C(=O)CCC4C3CC[C@H]2C1` (stereo not given in full), for which, in experiment [7], the parasite load remaining was 51% (inactive) and the viability was determined as 94%. Also, the red/green cell ratio (normalised) in experiment [8] was 1.18 (inactive). In addition, in experiment [8] (setting [14]), the normalised cell number was 0.95. The compound further showed a normalised cell number in experiment [8] (setting [15]) of 1.12. For the same compound, in experiment [9], the activity remaining is 99.4% (inactive).

Take `COC1=CC(=O)OC(/C=C/c2ccccc2)C1` (stereo not given): in experiment [8], the red/green cell ratio (normalised) was 0.84 (inactive). Also, the normalised cell number is 0.94 in [8] (setting [14]) and 0.79 in experiment [8] (setting [15]). Also, the fold change in experiment [10] (stronger effect = lower value) is 0.833 (inactive); in experiment [10] (setting [16]) it was 1.16. Besides, the cell count in experiment [10] (setting [17]) is 4840; in experiment [10] (setting [18]), 5810.

`CCC(C)C(=O)O[C@H]1[C@H](O)C2C(CN3CC(C)CCC3[C@@]2(C)O)C2C[C@]34O[C@]5(O)C(OC(=O)C(C)(O)CC)CC[C@@]3(C)C5C(OC(C)=O)[C@@H](OC(C)=O)C4[C@@]21O` (stereo not given in full) gave a score in experiment [1] of 1.53. This compound yielded a rescue above control in [2] of -1.62. Further, the cytochrome c release ratio in experiment [3] is 0.8. The inhibition of aggregation in experiment [4] amounted to 60.8%. For the same compound, the glutamate uptake change in experiment [5] worked out at 12.6%. Also, the aggregation suppression score in experiment [6] amounted to 1.64. Also, the parasite load remaining in [7] was 35.5% (inactive). Besides, in experiment [7], the viability was 65.2%. For the same compound, in experiment [8], the red/green cell ratio (normalised) was 0.9 (inactive). The normalised cell number in experiment [8] (setting [14]) was determined as 1.11; in [8] (setting [15]), 1. In addition, the activity remaining in experiment [9] is 105% (inactive).

Turning to `CC(=O)O[C@H]1CC[C@@]2(C)C(=CCC3C2CC[C@]2(C)C(=O)CCC32)C1` (stereo not given in full), the parasite load remaining in [7] is 162% (inactive). Further, in experiment [7], the viability was 84.8%. In [8], the red/green cell ratio (normalised) is 0.81 (inactive). Moreover, the values for the normalised cell number in experiment [8] (setting [14]) and in [8] (setting [15]) were 1.28 and 1.04, respectively. Moreover, the activity remaining in experiment [9] is 103% (inactive).
